Reference: ChEMBL document CHEMBL3988442, “University of Dundee, Small-Polar-MMV Screening Library” (2021)

Experiments:
[1] = biological target: T1, Aspartate--tRNA(Asp/Asn) ligase (Mycobacterium tuberculosis (strain ATCC 25618 / H37Rv)) (UniProt P9WFW3); assay: Assay for Asp RNA synthetase-1 from Mycobacterium tuberculosis; assay type: functional; set-up: scale not given: direction of the effect not stated beside the values; conditions: 30 µM; further: in the data most compounds retested in dose-response had high values
T1 sequence (whole entry): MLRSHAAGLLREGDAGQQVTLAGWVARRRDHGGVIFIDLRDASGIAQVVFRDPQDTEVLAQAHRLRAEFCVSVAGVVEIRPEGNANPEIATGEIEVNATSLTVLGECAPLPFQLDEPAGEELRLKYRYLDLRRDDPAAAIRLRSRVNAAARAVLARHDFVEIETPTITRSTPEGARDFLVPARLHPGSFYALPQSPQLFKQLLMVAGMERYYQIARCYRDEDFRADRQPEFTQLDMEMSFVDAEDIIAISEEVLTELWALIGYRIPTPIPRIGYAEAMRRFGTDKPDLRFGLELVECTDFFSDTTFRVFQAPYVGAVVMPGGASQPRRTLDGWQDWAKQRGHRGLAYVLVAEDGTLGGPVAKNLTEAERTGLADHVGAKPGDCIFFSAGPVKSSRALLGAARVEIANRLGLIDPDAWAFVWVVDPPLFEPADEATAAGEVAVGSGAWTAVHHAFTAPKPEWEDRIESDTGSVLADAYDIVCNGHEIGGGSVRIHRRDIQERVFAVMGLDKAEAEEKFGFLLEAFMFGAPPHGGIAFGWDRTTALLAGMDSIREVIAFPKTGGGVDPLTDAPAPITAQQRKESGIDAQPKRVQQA

[2] = biological target: Shiga toxin 2 (Escherichia coli O157:H7) (UniProt P09385+P09386); assay: E. coli 0.157:H7 Shiga Toxin SOP - stx2 screening assay; assay type: functional; set-up: scale not given: direction of the effect not stated beside the values; conditions: 30 µM

| SMILES | Percent Effect [1] | Percent Effect [2] |
| --- | --- | --- |
| CCc1nc(CC(=O)Nc2cnn(CC3CCCO3)c2)cs1 (stereo not given) | 1.86% | -10.7% |
| COc1ccc2c(ccn2CCC(=O)O)c1 | -2.82% | -49% |
| COc1cccc2c1OCC(C(=O)N1CCN(S(C)(=O)=O)CC1)C2 (stereo not given) | -3.14% | 14.3% |
| CCCc1nc(C(=O)N2CCCn3nc(CCC(=O)O)cc3C2)cs1 | -2.6% | 15.5% |
| O=C([C@H]1C[C@H]2OCC[C@H]2N(CCc2ccccc2)C1)N1CCCCO1 | 0.871% | 6.49% |
| COCC1CC2(CCN(C(=O)c3cc(C)oc3C)CC2)CN1C(C)C (stereo not given) | -2.27% | -25.7% |
| CCCc1n[nH]c(C2CN(CCNS(=O)(=O)CC)CCO2)n1 (stereo not given) | 2.63% | -17% |
| CCc1nccc(CN2CCCC(c3nn(C)c(=O)n3CC)C2)n1 (stereo not given) | 1.68% | 10.8% |
| CC(NC(=O)CCCOc1ccccc1Cl)c1ccncc1 (stereo not given) | 5.49% | -35% |
| O=S(=O)(NCC1(O)CCOc2ccccc21)c1ccc(Br)s1 (stereo not given) | 3.31% | 17.9% |
| CSc1ccccc1C(C(=O)O)N1CCN(Cc2ccccn2)CC1 (stereo not given) | -1.38% | 17.4% |
| O=C(c1cnccn1)N1CCc2onc(CN3CCOCC3)c2C1 | -0.84% | -5.1% |
| COc1ccc(CN2C[C@@H]3COC[C@]3(CN(C)C)C2)cc1 | 2.52% | 3.85% |
| CCC(CC)C(=O)N1CCC2(C1)CN(c1ccccc1)C(=O)CN2C (stereo not given) | -4.01% | -3.77% |
| Cc1ccc(-c2nnc(SCC(=O)O)n2-c2ccc(C)cc2)cc1 | 0.544% | -4.96% |
| CC(CCc1ccccc1)NC(=O)Nc1cnn(CC(N)=O)c1 (stereo not given) | 2.84% | -44.2% |
| CC1=N[C@@]2(CC[C@@H]3CN(CC(=O)N(C)C)C[C@@H]32)C(=O)N1CC(C)C | -0.203% | -75.1% |
| CNC(=O)c1cc2c(nc1NC(C)C)CCN(C(=O)NC(C)C)CC2 | -2.07% | 0.412% |
| O=c1cc(Cn2ccnc2)nc2n1CCCN(Cc1ccsc1)C2 | -0.029% | -13.8% |
| COc1cccc(C(=O)N2CCCC(c3cc(C)[nH]n3)C2)c1OC (stereo not given) | -1.08% | 27% |
| CC(=O)N1CCCN(C(=O)NCCc2cc(Cl)cc(Cl)c2)CC1 | -1.44% | -10% |
| Cc1cc2n(n1)CC(CNC1CCN(c3ccc(F)cc3)CC1)CN2 (stereo not given) | 4.19% | -37.2% |
| c1ncc(Nc2nccc(C3CCCCN3CC3CCCCC3)n2)cn1 (stereo not given) | 0.28% | -0.91% |
| CCOc1cc(C(=O)N2CCCC(c3noc(C)n3)C2)ccn1 (stereo not given) | 0.253% | 28.1% |
| Cn1cnc2c1C(COCc1cccnc1)N(Cc1ccccn1)CC2 (stereo not given) | 2.65% | -18.6% |

| SMILES | Percent Effect [1] | Percent Effect [2] |
| --- | --- | --- |
| COCCOCC(=O)Nc1ccc(Br)cc1F | -5.06% | -5.97% |
| CN(C)CC(=O)N1CCOC2(CCCN(c3ncccc3F)C2)C1 (stereo not given) | 1.93% | -5.68% |
| COc1cccc(N2CCN(CC(O)c3cc(C)sc3C)CC2)c1 (stereo not given) | 0.432% | 6.38% |
| Cn1ncc2c1CN(Cc1cccnc1)CC2COCC1CC1 (stereo not given) | 2.03% | -44.8% |
| CC(C(=O)N1CCCN(Cc2ccc(C#N)cc2)CC1)n1ccnc1 (stereo not given) | -0.834% | 29.9% |
| Cc1cc(CNC(=O)N2CCCN(Cc3ccccc3)CC2)no1 | -4.23% | 9.91% |
| Cc1nnc2n1CCN(C(=O)c1cc(Cl)c[nH]1)C2 | -0.345% | 2.46% |
| Cc1nc(CCCNC(=O)C2CC(=O)N(C(C)(C)C)C2)sc1C (stereo not given) | -1.3% | -11.5% |
| O=C(Cn1cnc(NC(=O)CC2CCCC2)n1)NCc1ccccc1 | -1.37% | 12.3% |
| CN(Cc1cnn(C)c1)C(=O)Cn1c(CS(C)(=O)=O)nc2ccccc21 | -0.869% | 1.77% |
| CC(COc1ccc(F)cc1F)NC(=O)NCCN1CCOCC1 (stereo not given) | -1.71% | -3.82% |
| CCc1noc(C(C)N2CCN(Cc3noc(C)n3)CC2)n1 (stereo not given) | -5.46% | -10.9% |
| Cc1ccc(NC2CCN(C(=O)c3ccc(Cl)o3)CC2)nn1 | 1.75% | 7.55% |
| CC1CCN(S(=O)(=O)NCc2ccccc2Cn2cncn2)CC1 | -6.51% | 4.16% |
| CCS(=O)(=O)N1C[C@@H](OCc2cccnc2)[C@H]2OCCC[C@H]21 | 3.4% | 5.21% |
| CC(=O)N1C[C@H](NC(=O)c2cscn2)[C@@H]2OCCC[C@@H]21 | -2.64% | 6.1% |
| CC(C)CC(=O)N1CC[C@@H]2[C@H](CC1)N(S(C)(=O)=O)CCS2(=O)=O | -2.04% | -14.8% |
| COc1cc(C)nc(N2CCN(C(=O)c3ccc(Cl)o3)CC2)n1 | 0.508% | 20% |
| O=C(c1ccco1)N1CCC2(CCOC2)C1 (stereo not given) | 2.53% | -46.7% |
| Cc1nccn1CCCC(=O)N1CCC(Nc2cccnn2)CC1 | -0.211% | -6.43% |
| CCN1CCN(S(=O)(=O)c2cc(C)c(Cl)cc2Cl)CC1 | -2.59% | -47.6% |
| Cn1cccc1C(=O)N1CCC2(CC1)CN(c1cncnc1)C(=O)CO2 | -4.72% | -1.71% |
| CC(=O)N(Cc1noc(C)n1)C1CCN(Cc2cc(C)on2)C1 (stereo not given) | 4.07% | 11% |
| COCC(=O)N(C)Cc1ccc(Cl)c(Cl)c1 | -3.56% | 2.03% |
| Cn1cc(CN2CCn3cc(CNC(=O)C4CCC4)nc3C2)cn1 | 1.34% | -6.29% |

| SMILES | Percent Effect [1] | Percent Effect [2] |
| --- | --- | --- |
| Cc1cnc(CN2CCCC(c3cc(C(N)=O)[nH]n3)C2)o1 (stereo not given) | 9.73% | 13.4% |
| CCN1C(=O)CCC12CCCN(Cc1nccs1)CC2 (stereo not given) | 2.52% | 1.68% |
| O=C1CC(c2cccnc2)c2c(c(C(=O)O)cn2-c2ccccc2)N1 (stereo not given) | 4.82% | -6.55% |
| CCN1CCN(C2CCN(Cc3nnc(C(C)(C)C)o3)CC2)C1=O | -1.73% | 25.7% |
| Cc1cccc(CC(=O)NCCCOC(C)C)c1 | -4.16% | -10.2% |
| O=C(O)[C@@H]1CN(C(=O)c2ccc3[nH]nnc3c2)C[C@H]1c1cccc(F)c1 | -0.0228% | -15.6% |
| Cn1ccnc1CN1CCC2(COCCN(Cc3ccsc3)C2)C1 (stereo not given) | -5.11% | -19.8% |
| COc1cccc(-n2c(C)cc(C(=O)NS(C)(=O)=O)c2C)c1 | -1.31% | 4.7% |
| CC(C)(C)OC(=O)CNC(=O)CCc1nnc(-c2ccsc2)o1 | 8.92% | -21.2% |
| Cc1ccc([C@@H]2CN(C(=O)c3csc(C)n3)C[C@H]2NC(=O)C2CC2)cc1 | -3.36% | 15.2% |
| COc1ccc(C2=C(C)C(N3CCc4ccccc43)=NS2(=O)=O)cc1 | -2.38% | -24.6% |
| N#Cc1cccc(N2CC3(CCN(C(=O)c4cccnc4)C3)CC2=O)c1 (stereo not given) | 2.09% | -13.7% |
| Cc1n[nH]c(C(=O)NCc2ccnc(OCC(F)(F)F)c2)c1Br | -3.15% | 9.67% |
| Cc1noc(C)c1CN1CC2(CCN(C(=O)c3cscn3)CC2)CC1=O | 6.36% | -13.6% |
| CCN(C(=O)COC)C(c1cccnc1)c1cc(C)cc(C)c1 (stereo not given) | 1.28% | -51.4% |
| CC(=O)N1CCN(C(=O)c2cc(-n3cnnn3)ccc2Cl)CC1 | -1.41% | -21.8% |
| Cc1ccc([C@@H]2CN(C(=O)c3cccnn3)C[C@H]2NC(=O)C2CC2)cc1 | -3.85% | 29.5% |
| COCC(C)NC(=O)c1cc(Br)c2c(c1)OCCO2 (stereo not given) | -9.24% | -10.8% |
| COc1ccc(CNC(=O)NCc2c(C)cc(C)[nH]c2=O)cc1 | 4.97% | 34.9% |
| CCn1ccnc1CN1CCN(Cc2ccc(C#N)cc2)CC1 | -0.278% | -29.2% |
| Cc1noc(Cl)c1CCC(=O)N1CCN(c2ncccn2)CC1 | -3.2% | 36% |
| CC(C)n1cc(S(=O)(=O)N2CCCCC2)cn1 | -0.668% | -17.6% |
| CCc1nc(C)c(C(=O)NCCN2CCN(C(C)=O)CC2)s1 | 0.0694% | -21.7% |
| Cc1cncc(C2CCCN(C(=O)c3cccn3C)C2)n1 (stereo not given) | 1.84% | -12.2% |
| CCC(=O)N1CCN(C(=O)CCn2cccn2)CC1 | -2.56% | -8.34% |

| SMILES | Percent Effect [1] | Percent Effect [2] |
| --- | --- | --- |
| CCOc1nc2cccnc2n(CC(=O)NCCOC)c1=O | -2.81% | -9.03% |
| Cc1ccc(-n2nnc(C(=O)Nc3cc(C)nn3C)c2C2CC2)cc1 | -2.8% | 34.4% |
| COc1cc(N2CCCC(c3nccn3Cc3cscn3)C2)nc(N)n1 (stereo not given) | -2.33% | 14.5% |
| Cc1ccc(C#N)cc1NC(=O)NC1CCCN(c2ncccn2)C1 (stereo not given) | 1.97% | -2.85% |
| COCCn1cc2c(n1)C(CNCc1ccc(F)cc1)OCC2 (stereo not given) | 1.2% | -6.53% |
| CCCc1cc(C(=O)N2CCCC2c2cccnc2)[nH]n1 (stereo not given) | 3.74% | 11.1% |
| Cc1ccc(-c2cccc(-c3ccn(CCN4CCCC4)n3)c2)nn1 | -1.26% | -13.8% |
| CCn1ccnc1CN1CCN(CCOc2ccccc2OC)CC1 | -3.95% | -17.6% |
| CCc1nnc2n1CCN(C(=O)c1ccc(-c3ccco3)nc1C)C2 | -3.2% | -27.7% |
| Cn1cc(NC(=O)N2CCC(NS(C)(=O)=O)CC2)ccc1=O | 57.4% | -31.1% |
| NC(=O)N1CCC2(CC1)CN(Cc1cccnc1)C(=O)CO2 | 0.66% | -1.38% |
| N#Cc1ccccc1CN1C[C@@H]2CC[C@H](C1)N(CC1CC1)C2=O | 2.11% | -9.72% |
| O=C(c1ccccc1-n1cccn1)N1CCCN(c2cccnn2)CC1 | 0.98% | 33% |
| Cn1cnnc1C1CCCN(C(=O)NCc2cc[nH]n2)C1 (stereo not given) | 4.95% | 12.3% |
| Cc1cc(C)n2cc(CN3CCCC3Cn3nc(C)nc3C)nc2n1 (stereo not given) | -2.84% | 5.36% |
| Cn1cc(N2CC3(CCN(CC4CCOCC4)CC3)OCC2=O)cn1 | -2.85% | -32.8% |
| CCn1cnnc1C1CCN(C(=O)c2cnc3ccccc3n2)CC1 | -1.17% | -10.9% |
| N#Cc1cccnc1NCCNC(=O)N1CCCC(C(F)(F)F)C1 (stereo not given) | -0.524% | -17.9% |
| CC(Cn1cccn1)NC(=O)NCc1cccnc1OC1CCCC1 (stereo not given) | -4.78% | -7.65% |
| CC(=O)N1CCC(c2cncc(Oc3ccccc3)n2)CC1 | 0.485% | 3.32% |
| COCc1cccc(NS(=O)(=O)c2cc(C(=O)O)cs2)c1 | 0.144% | -27.7% |
| Cc1cc(NCc2cc3n(n2)CCCN(C(=O)N(C)C)C3)ncn1 | 0.54% | -3.81% |
| O=C1N(c2ccc(F)cc2)Cc2nc(=O)n(Cc3cccc(Cl)c3)n21 | 0.784% | -12.3% |
| Cc1nnc(CN2CCC(N(C)Cc3nnc(C4CC4)n3C)C2)o1 (stereo not given) | -1.43% | 18.5% |
| CS(=O)(=O)N1CCc2c(cccc2NC(=O)CC(F)(F)F)C1 | 5.45% | 2.18% |
